Potency data for 17 compounds are collected here from PubChem BioAssay (NCATS).

Records with an inconclusive call do not appear. A call without a number means that no potency is given here. The source made the active and inactive calls. Calls follow the shape of the dose curve; as a rule, active = well fitted inhibition curve with a large enough effect; inconclusive = small, poorly fitted or top-dose-only effect; inactive = flat fitted curve, though single readings scatter.

Chain of Calcium and integrin-binding protein 1 (Homo sapiens) (Q99828 whole entry, looked up): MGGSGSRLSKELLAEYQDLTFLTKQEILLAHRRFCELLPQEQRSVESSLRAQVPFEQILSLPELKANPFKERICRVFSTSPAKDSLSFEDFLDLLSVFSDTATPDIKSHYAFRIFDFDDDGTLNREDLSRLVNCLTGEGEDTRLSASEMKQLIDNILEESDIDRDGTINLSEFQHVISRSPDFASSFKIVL

The target in this assay is Calcium and integrin-binding protein 1 (Homo sapiens) (UniProt Q99828). Briefly: Primary qHTS for Identification of Calcium Integrin Binding Protein 1 (CIB1) Competitor (AID 1508620).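 Also: GST tagged CIB1 binding a fluorescein labelled alphaIIb integrin peptide tracer; top concentration of the series differs between compounds.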 The settings on record: CIB1-GST / FITC-alphaIIb peptide fluorescence polarization; series mostly up to 114 µM. The gist of the method:
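CIB1-GST (1 uM final) and compound incubated 15 min at room temperature before adding FITC-alphaIIb peptide tracer (100 nM final). Competition for binding read by fluorescence polarization (ex 480, em 540) after another 15 min at room temperature.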
(qHTS replaces the single test concentration by a dilution series.)
Turning to `Cc1ccc(NS(=O)(=O)c2ccc3c(c2)oc(=O)n3C)cc1C`, the Potency result is “inactive”. Turning to `COc1ccc(C2Nc3ccccc3C(=O)N2Cc2ccccc2)cc1COc1ccc(F)cc1` (configuration not stated), the Potency result is “inactive”. Turning to `CN1CCN(c2nn3c(=O)c4ccccc4nc3s2)CC1`, the Potency result was “inactive”. For `Cn1c2cc(B(O)O)sc2c2cnn(Cc3c(F)cccc3Cl)c(=O)c21`, the Potency result is “inactive”.

Consider `CCNC(=O)C1CCN(C(=O)C(C)(C)NC(=O)Nc2ccccc2Cl)CC1`, for which the Potency entry is “inactive”. With `O=C(OCC#CCSc1nnc(-c2cccc3ccccc23)o1)C1CCCC1`, the Potency entry is “inactive”. The result for `CC(C)c1ccccc1-c1nc(NCc2ccc(-c3cccnc3)cc2)c2cccn2n1` reads “inactive”.

`COc1ccc(C2Nc3ccccc3C(=O)N2Cc2ccccc2)cc1Oc1ccc(NC(C)=O)cc1` (configuration not stated): the Potency entry is “inactive”. As for `Cc1cccc(-n2cnc3cc(C(=O)N4CCCCCC4)ccc32)c1`, the Potency result was “inactive”.

Turning to `Cc1ccc(C(=O)Oc2ccc(-c3nc4ccccc4[nH]3)cc2)cc1Br`, the Potency entry was “inactive”. As to `CC(=O)Nc1ccc(-c2c(NC(C)=O)sc3c2CCNC3)cn1`, the Potency result was “inactive”.

On to `Cn1cc(C[C@H](C(=O)O)N2C(=O)c3ccc(C(=O)O)cc3C2=O)c2ccccc21`, for which the Potency result was “inactive”.

Regarding `O=C(CNC(=O)C1CCCC1)OC(C(=O)Nc1cc(C(F)(F)F)ccc1Cl)c1ccccc1` (configuration not stated), the Potency result was “inactive”.

As to `c1nc(NCCCN2CCOCC2)c2cc(-c3ccc4c(c3)OCO4)ccc2n1`, the Potency entry was “inactive”. `C=CCNc1oc(-c2cccc(Cl)c2)nc1C#N`: the Potency result was “inactive”. Consider `Cc1cccc(-c2nnc(C)n2CCCn2ccnc2)c1N`, for which the Potency entry was “inactive”.

For `Cc1ccc(OCCn2c(CCNC(=O)/C=C/c3cccc(Br)c3)nc3ccccc32)cc1`, the Potency result is “inactive”.
